Data on 35 compounds can be found in PubChem BioAssay.

Each structure is given as a SMILES string.
Also: test concentration not given here.

The nature of one assay: adipocyte viability effects, profiling panel, cell-based, 3T3-L1 adipocytes, calcein-AM fluorescence, 48 h, basal (AID 1163). The note with it: 3T3-L1 adipocytes viability, higher = more signal.
As to `COc1ccc([Si](C)(C)[C@H]2[C@H](CC(=O)N3Cc4ccccc4C[C@H]3CO)O[C@@]3(C(=O)N(Cc4cccc(N5C(=O)c6cccc7cccc5c67)c4)c4ccccc43)[C@@H]2C)cc1`, the z-score was 0.986. Still for that read-out and setting: for `CN1C(=O)C2C(C1=O)C1C=C(c3ccc(CO)cc3)C2C(c2cccs2)N1C` (stereo unspecified) the value was 0.338. Turning to `CC(C)CNC(=O)[C@@]1(C)c2ccccc2C(=O)N(Cc2cc(F)cc(C(F)(F)F)c2)[C@H]1c1ccc(CO)cc1`, the z-score is 1.32.

Regarding `COc1ccc([Si](C)(C)[C@H]2[C@H](CCO)O[C@@]3(C(=O)N(Cc4ccc(N5CCOC5=O)cc4)c4ccccc43)[C@@H]2C)cc1`, the z-score is 0.684.

As to `CCCC=C(CCC)[C@@H](NC(=O)c1ccco1)c1ccc(C(=O)OC)cc1`, the z-score was -1.72.

`CO[C@H]1O[C@H](CO)[C@@H](OC(=O)Nc2ccc(C(F)(F)F)cc2)[C@H](OC(=O)Nc2ccccc2-c2ccccc2)[C@@H]1OC(=O)Nc1ccccc1-c1ccccc1`: the z-score was -0.029.

As for `CC[C@H](C)C(=O)O[C@H]1CC[C@]2(C)C3=C(CCC2C1(C)C)[C@]1(C)CC[C@H]([C@H](C)CCCC(C)C)[C@@]1(C)CC3` (stereo partly specified), the z-score was 0.265. On the same count and under the same terms, for `COCCn1c(C(=O)N2CCCC2)cc2c1C[C@H]1CN(C(=O)c3ccccc3)[C@@](Cc3ccccc3)(C(=O)OC)[C@@H]21` the value was -0.239; for `C[C@]1(C(=O)NCC(F)(F)F)c2ccccc2C(=O)N(Cc2ccc(OC(F)(F)F)cc2)[C@H]1c1ccc(CO)cc1`, 0.194; for `CN(C)CCCNC(=O)[C@@H]1c2ccccc2C(=O)N(C2Cc3ccccc3C2)[C@H]1c1ccc(CO)cc1`, 0.121. On the same count and under the same terms, the result for `Cc1c(NC(=O)/C(C#N)=C/c2ccc(Cl)cc2)c(=O)n(-c2ccccc2)n1C` reads 0.22; that for `C=CCC(OC(C)=O)[C@@H]1[C@@H](N(Cc2ccc(-c3ccccc3)cc2)C(=O)c2cccc3ccccc23)c2cc(OCCCO)ccc2N1C(=O)c1ccc2ccccc2c1` (stereo partly specified), -0.114. Same read-out and setting: the result for `COCCOC(=O)N1C(=O)[C@@]2(c3ccccc31)[C@H](c1ccc(OCCO)cc1)N1[C@H](c3ccccc3)[C@H](c3ccccc3)OC(=O)[C@H]1[C@@H]2C(=O)N1CCN(c2ncccn2)CC1` reads 1.39; that for `C=C(/C(=C/C[C@@H](OC(C)=O)c1ccccc1OCCO)c1cc(C(=O)OC)ccc1OC)C(C)C`, -0.515.

`CCCC[C@H]1OB(O)C[C@H]2C1=C(COC)C[C@H]1C(=O)C=CC(=O)[C@H]12`: the z-score is -0.0373.

On to `COc1ccc(NC(=O)O[C@H]2[C@H](OC(=O)Nc3ccc4c(c3)OCO4)[C@H](OC(=O)Nc3ccc4c(c3)OCO4)[C@@H](OC)O[C@@H]2CO)cc1`, for which the z-score was 0.568. On the same count and under the same terms, for `C=CCN1C(=O)[C@]2(O[C@H](CCO)[C@@H]([Si](C)(C)c3ccc(OC)cc3)[C@@H]2C)c2ccccc21` the value was -0.448; for `COC(=O)[C@]1(CO)N=C(c2ccc(OCCCO)cc2)O[C@@H]1c1ccccc1CN=[N+]=[N-]`, 0.131; for `COc1cccc(OC)c1C(=O)O[C@H]1[C@@H]2OC(=O)[C@H](Cc3cccc(Br)c3)C/C=C/C[C@@H](Cc3cccc(Br)c3)C(=O)O[C@H]2[C@@H](OC)O[C@@H]1CO`, 0.0726. Still for that read-out and setting: the result for `COCCOC(=O)N1C(=O)[C@@]2(c3cc(C#CC4(O)CCCCCC4)ccc31)[C@H](C(=O)NC[C@H](O)c1ccccc1)[C@H]1C(=O)O[C@H](c3ccccc3)[C@H](c3ccccc3)N1[C@@H]2c1ccc(O)cc1` reads -0.111; that for `O=C1C2C=CC(C(O)c3ccc([N+](=O)[O-])cc3)N(Nc3ccccc3)C2C(=O)N1c1ccccc1` (stereo unspecified), -1.38; that for `C=C(CCCC)C(=O)CC[C@H](OC(C)=O)c1ccccc1OCCO`, 1.66. On the same count and under the same terms, the result for `C=C(COC)/C(=C/C[C@H](OC(=O)c1ccncc1)c1ccc(OCCO)cc1)c1cc(C(=O)OC)ccc1OC` reads 1.7; that for `COC(=O)[C@@]1(Cc2ccc(OC)cc2)[C@@H]2[C@@H](CC(=O)[C@H]2CC(=O)C(=O)N2CCCC2)CN1C(=O)c1ccccc1`, 0.745; that for `CCOC(=O)C[C@H]1[C@H](OC(=O)c2ccc(-c3ccccc3)cc2)[C@@H](NC(=O)CC(C)C)c2cc(OCCCO)ccc2N1C(=O)Cc1ccc(OC)cc1`, 0.22.

For the compound `C=CCN1C(=O)[C@]2(O[C@H](CCn3cc([C@H](O)c4ccccc4)nn3)[C@@H]([Si](C)(C)c3ccc(OC)cc3)[C@@H]2C)c2cc(N3C(=O)c4cccc5cccc3c45)ccc21`, the z-score was -0.363.

The next assay is described as follows: HepG2 cell viability effects, profiling panel, calcein-AM fluorescence, 48 h, basal (AID 1164). To be noted: higher = more signal.
Regarding `CCCC[C@@H](O)C1=C(COC)Cn2c(=O)n(-c3ccccc3)c(=O)n2[C@H]1CO`, the z-score is 0.166. Same read-out and setting: for `CCN(CC)c1ccc(N2CC=CC34O[C@@H]5C=CCOC(=O)[C@@H]5[C@H]3C(=O)N(CCCO)[C@@H]4C2=O)cc1` (stereo partly specified) the value was -0.244; for `COCCOC(=O)N1C(=O)[C@@]2(c3cc(C#CCC(C(=O)OC)C(=O)OC)ccc31)[C@H](c1ccc(OCCO)cc1)N1[C@H](c3ccccc3)[C@H](c3ccccc3)OC(=O)[C@H]1[C@@H]2C(=O)N1CCCCCCC1`, 0.496; for `CCOC(=O)C1=CC[C@@H](c2ccc(F)cc2)N(S(=O)(=O)c2ccc(C)cc2)[C@H]1c1ccc([N+](=O)[O-])cc1`, -0.661. The same measure, in the same setting: for `COC(=O)c1c(CC[C@@H](CO)NC(=O)N[C@@H](Cc2ccccc2)Cn2cc(-c3cncn3C)nn2)oc(C(C)=O)c1C(=O)OC` the value was -0.382; for `O=C(NCCO)C1=C[C@H](Oc2ccccc2I)[C@@H](O)[C@H](NCc2ccc(F)cc2)C1`, -0.793; for `CCCCN1CC=CC23O[C@@H]4/C=C\CCC(C)OC(=O)C4[C@H]2C(=O)N(C(C)CO)[C@@H]3C1=O` (stereo partly specified), 0.201. On the same count and under the same terms, the result for `CC(C)C[C@@H]1NC(=O)C([C@@H](C)OCc2ccccc2)NC(=O)[C@@]23C(=O)N[C@@H](Cc4ccccc4)C2[C@H](C)[C@@]2(C)O[C@H]2C3/C=C/CC/C=C/CNC1=O` (stereo partly specified) reads 0.0538; that for `COCCOC(=O)N1C(=O)[C@@]2(c3cc(C#CCCO)ccc31)[C@H](C(=O)N1CCc3cc(OC)c(OC)cc3C1)[C@H]1C(=O)O[C@H](c3ccccc3)[C@H](c3ccccc3)N1[C@@H]2c1ccccc1OCCO`, 1.61; that for `COc1ccc([Si](C)(C)[C@H]2[C@H](CC(=O)N3Cc4ccccc4C[C@H]3CO)O[C@@]3(C(=O)N(Cc4cccc(N5C(=O)c6cccc7cccc5c67)c4)c4ccccc43)[C@@H]2C)cc1`, -0.475. As for `CN1C(=O)C2C(C1=O)C1C=C(c3ccc(CO)cc3)C2C(c2cccs2)N1C` (stereo unspecified), the z-score was 0.186. Still for that read-out and setting: the result for `CC(C)CNC(=O)[C@@]1(C)c2ccccc2C(=O)N(Cc2cc(F)cc(C(F)(F)F)c2)[C@H]1c1ccc(CO)cc1` reads -0.49. Same read-out and setting: the result for `COc1ccc([Si](C)(C)[C@H]2[C@H](CCO)O[C@@]3(C(=O)N(Cc4ccc(N5CCOC5=O)cc4)c4ccccc43)[C@@H]2C)cc1` reads -0.591; that for `CCCC=C(CCC)[C@@H](NC(=O)c1ccco1)c1ccc(C(=O)OC)cc1`, -5.68.

For the compound `CO[C@H]1O[C@H](CO)[C@@H](OC(=O)Nc2ccc(C(F)(F)F)cc2)[C@H](OC(=O)Nc2ccccc2-c2ccccc2)[C@@H]1OC(=O)Nc1ccccc1-c1ccccc1`, the z-score was -0.745. Regarding `CC[C@H](C)C(=O)O[C@H]1CC[C@]2(C)C3=C(CCC2C1(C)C)[C@]1(C)CC[C@H]([C@H](C)CCCC(C)C)[C@@]1(C)CC3` (stereo partly specified), the z-score is 0.469. Still for that read-out and setting: the result for `COCCn1c(C(=O)N2CCCC2)cc2c1C[C@H]1CN(C(=O)c3ccccc3)[C@@](Cc3ccccc3)(C(=O)OC)[C@@H]21` reads -0.768; that for `C[C@]1(C(=O)NCC(F)(F)F)c2ccccc2C(=O)N(Cc2ccc(OC(F)(F)F)cc2)[C@H]1c1ccc(CO)cc1`, 0.334. The same measure, in the same setting: for `CN(C)CCCNC(=O)[C@@H]1c2ccccc2C(=O)N(C2Cc3ccccc3C2)[C@H]1c1ccc(CO)cc1` the value was 1.99; for `Cc1c(NC(=O)/C(C#N)=C/c2ccc(Cl)cc2)c(=O)n(-c2ccccc2)n1C`, 0.115; for `C=CCC(OC(C)=O)[C@@H]1[C@@H](N(Cc2ccc(-c3ccccc3)cc2)C(=O)c2cccc3ccccc23)c2cc(OCCCO)ccc2N1C(=O)c1ccc2ccccc2c1` (stereo partly specified), 0.833. The same measure, in the same setting: for `COCCOC(=O)N1C(=O)[C@@]2(c3ccccc31)[C@H](c1ccc(OCCO)cc1)N1[C@H](c3ccccc3)[C@H](c3ccccc3)OC(=O)[C@H]1[C@@H]2C(=O)N1CCN(c2ncccn2)CC1` the value was -0.29.

On to `C=C(/C(=C/C[C@@H](OC(C)=O)c1ccccc1OCCO)c1cc(C(=O)OC)ccc1OC)C(C)C`, for which the z-score is 0.561. Still for that read-out and setting: for `CCCC[C@H]1OB(O)C[C@H]2C1=C(COC)C[C@H]1C(=O)C=CC(=O)[C@H]12` the value was -0.0926; for `COc1ccc(NC(=O)O[C@H]2[C@H](OC(=O)Nc3ccc4c(c3)OCO4)[C@H](OC(=O)Nc3ccc4c(c3)OCO4)[C@@H](OC)O[C@@H]2CO)cc1`, -0.54; for `C=CCN1C(=O)[C@]2(O[C@H](CCO)[C@@H]([Si](C)(C)c3ccc(OC)cc3)[C@@H]2C)c2ccccc21`, -4.62.

As to `COC(=O)[C@]1(CO)N=C(c2ccc(OCCCO)cc2)O[C@@H]1c1ccccc1CN=[N+]=[N-]`, the z-score is 0.422. Still for that read-out and setting: for `COc1cccc(OC)c1C(=O)O[C@H]1[C@@H]2OC(=O)[C@H](Cc3cccc(Br)c3)C/C=C/C[C@@H](Cc3cccc(Br)c3)C(=O)O[C@H]2[C@@H](OC)O[C@@H]1CO` the value was -0.215; for `COCCOC(=O)N1C(=O)[C@@]2(c3cc(C#CC4(O)CCCCCC4)ccc31)[C@H](C(=O)NC[C@H](O)c1ccccc1)[C@H]1C(=O)O[C@H](c3ccccc3)[C@H](c3ccccc3)N1[C@@H]2c1ccc(O)cc1`, 0.814. `O=C1C2C=CC(C(O)c3ccc([N+](=O)[O-])cc3)N(Nc3ccccc3)C2C(=O)N1c1ccccc1` (stereo unspecified): the z-score was 0.761. On the same count and under the same terms, the result for `C=C(CCCC)C(=O)CC[C@H](OC(C)=O)c1ccccc1OCCO` reads -0.713. On the same count and under the same terms, the result for `C=C(COC)/C(=C/C[C@H](OC(=O)c1ccncc1)c1ccc(OCCO)cc1)c1cc(C(=O)OC)ccc1OC` reads -0.842.

In the case of `COC(=O)[C@@]1(Cc2ccc(OC)cc2)[C@@H]2[C@@H](CC(=O)[C@H]2CC(=O)C(=O)N2CCCC2)CN1C(=O)c1ccccc1`, the z-score is 0.681. On to `CCOC(=O)C[C@H]1[C@H](OC(=O)c2ccc(-c3ccccc3)cc2)[C@@H](NC(=O)CC(C)C)c2cc(OCCCO)ccc2N1C(=O)Cc1ccc(OC)cc1`, for which the z-score was -0.114. On the same count and under the same terms, the result for `C=CCN1C(=O)[C@]2(O[C@H](CCn3cc([C@H](O)c4ccccc4)nn3)[C@@H]([Si](C)(C)c3ccc(OC)cc3)[C@@H]2C)c2cc(N3C(=O)c4cccc5cccc3c45)ccc21` reads -3.33.
